# The list is not random: actives were taken first. Their share in the collection is about 3%.
# Tau fibril FP: blocks human tau fibril formation measured by polarization; K18 P301L tau heparin fibrillization, Alexa594 FP, 6 h; hit rate 0.39% among 280,000; Potency, µM (titrated, usually from 57.7 µM), for the others: top-dose activity, negative = inhibition, usual class: inhibitors; AID 1468; P10636; further: potency means the concentration at half of the fitted maximal effect; nearly all actives have a fitted effect of over 55% in size
# Target sequence (P10636 561-689 P618L limits assumed): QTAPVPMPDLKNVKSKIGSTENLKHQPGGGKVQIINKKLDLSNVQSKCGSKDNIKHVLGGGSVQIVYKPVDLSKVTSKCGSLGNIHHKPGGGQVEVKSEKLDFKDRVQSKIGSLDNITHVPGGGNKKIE
#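 FP of Alexa 594-tau after heparin (20 uM) induction. Substrate: human K18 P301L, 15 uM unlabeled, 0.24 uM labeled. Buffer 100 mM sodium acetate pH 7. 6 hr, 37 C.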
# Coupling enz: inhibits coupling enzyme system, counter-screen for aldolase hits. activity change, negative = inhibition, % at 58.2 µM, hits read low. coupling enzyme system counterscreen, AmpLite Red fluorescence. hit rate 0.67% among 290,000; in the data active means activity change below about -30%
#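 First, compound is pin-transferred into glyceraldehyde-3-phosphate coupling-enzyme reagent at 57.5 uM final and held 10 min at RT. Next, substrate, coupling system and AmpLite Red are added. After 20 min RT, fluorescence (525/598 nm) is read.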
# KDM4E inh: blocks human JMJD2E demethylase activity. AID 2147. Potency, µM (top dose mostly 57.1 µM), for the others: top-dose activity change, negative = inhibition, actives largely listed as inhibitors. JMJD2E catalytic domain, FDH-coupled NADH fluorescence (FDH is formaldehyde dehydrogenase). B2RXH2. hit rate 1.6% among 230,000; active means well fitted inhibition curve with a large enough effect, not every such curve was filed as active; inconclusive means small, poorly fitted or top-dose-only effect, or another doubt; inactive means no such curve, though single readings can be large or run the other way;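 further: potency means the concentration at half of the fitted maximal effect; 0% = wells with enzyme and -100% = buffer wells without enzyme; nearly all actives have a fitted effect of over 50% in size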
# Target sequence (B2RXH2 1-337 limits assumed): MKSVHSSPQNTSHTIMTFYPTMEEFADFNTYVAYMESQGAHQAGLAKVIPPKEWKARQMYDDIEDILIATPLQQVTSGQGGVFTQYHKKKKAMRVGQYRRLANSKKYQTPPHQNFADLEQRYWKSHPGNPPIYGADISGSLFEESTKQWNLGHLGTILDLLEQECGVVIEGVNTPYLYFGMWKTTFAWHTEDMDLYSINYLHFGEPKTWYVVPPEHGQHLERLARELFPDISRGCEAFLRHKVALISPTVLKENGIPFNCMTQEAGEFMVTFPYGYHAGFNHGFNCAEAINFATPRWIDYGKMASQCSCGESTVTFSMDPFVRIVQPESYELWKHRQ
# Tau fluor counter: counter-screen for tau fibril formation inhibitors; hit rate 0.93% among 280,000; Potency, µM (doses to about 57.7 µM), without a hit: at the top dose activity change, negative = decrease; tau K18 P301L Alexa594 fluorescence, heparin fibrillization; AID 1463; further: potency means the concentration at half of the fitted maximal effect; nearly all actives have a fitted effect of over 55% in size
#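 Human K18 P301L tau (15 uM unlabeled plus 0.24 uM Alexa 594-labeled, final) in 100 mM sodium acetate pH 7 was mixed with compound and 20 uM heparin and incubated 6 hr at 37 C.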
# Tau ThT inhib: blocks human tau fibril formation measured by thioflavin T; hit rate 2.1% among 270,000; recombinant tau K18 P301L (four-repeat tau fragment), heparin-induced fibrillization, ThT fluorescence; P10636; Potency, µM (highest dose often 57.4 µM), without a hit: at the highest dose activity, negative = inhibition, most hits filed as inhibitors; further: potency means the concentration at half of the fitted maximal effect; nearly all actives have a fitted effect of over 55% in size
#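 Heparin-induced (20 uM) aggregation of recombinant human K18 P301L tau, 15 uM unlabeled with 0.24 uM labeled, pH 7 acetate buffer, 6 hr at 37 C with compound. Fibrils quantified by 30 uM ThT fluorescence after 1 hr ambient incubation.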
# Starred values were filed as active, the others as inactive; u = inconclusive; x = no result given; [ ] = dose if it differs, or a comment. Unless noted, the call rests on the fitted dose curve; in most records, active means well fitted curve in the direction sought with a large enough effect; inconclusive means small, poorly fitted or top-dose-only effect, or another doubt; inactive means no such curve, though single readings can be large; an effect the other way counts as inactive or inconclusive. Unless noted, on the % scale 0 is the no-effect control and ±100 the full control effect.
SMILES,Tau fibril FP,Coupling enz,KDM4E inh,Tau fluor counter,Tau ThT inhib
CCCC(Oc1ccc(Br)cc1)c1nc2c3cc(OC)c(OC)cc3nc(=S)n2[nH]1 (stereo unspecified),u,-0.4,-5.7%,15.8µM*[quencher],-6.5%
N#Cc1c(N)nc2c(c1N)CC(CO)O2 (stereo unspecified),0.6%,2.0,2.3%,2.3%,7.1%
Cn1nnnc1SCCCNCc1cccc(OCc2ccc(F)cc2)c1,-5.3%,x,x,-15.1%,-4.9%
CCN(CC(=O)Nc1c(C(=O)OC)[nH]c2ccc(C)cc12)c1ccc2c(c1)OCO2,-2.0%,-38.0*,-27.0%,u,u
CCOC(=O)c1cccc(NC(=O)NCc2ccc3c(c2)CCN3C(=O)CC)c1,u,x,x,17.8µM*[quencher],u
Cc1ccc(NS(=O)(=O)c2ccc(Cl)c(C(=O)Nc3ccccc3-c3nc4ccccc4[nH]3)c2)cc1C,14.1µM*,-3.3,u,u,u
NCCCC[C@H](NC(=O)[C@H](CCCN=C(N)N)NC(=O)[C@H](CO)NC(=O)[C@H](CCCN=C(N)N)NC(=O)[C@@H](N)Cc1ccc(O)cc1)C(=O)N[C@@H](Cc1ccc(O)cc1)C(=O)N[C@@H](CO)C(=O)N[C@@H](CO)C(=O)N[C@@H](Cc1c[nH]c2ccccc12)C(=O)N[C@@H](Cc1ccc(O)cc1)C(=O)O,x,-3.0,x,x,x
Cc1nnc(C)n1/N=C/c1ccc(O)cc1,-7.5%,-0.5,0.4%,-5.4%,-10.4%
CC(=O)Nc1ccn(C2OC(C(COC(C)=O)NC(=O)C3CCCN3C(=O)OC(C)(C)C)C(OC(C)=O)C2OC(C)=O)c(=O)n1 (stereo unspecified),x,1.6,x,x,x
O=C(O)c1ccc(NS(=O)(=O)c2cccc(S(=O)(=O)c3ccc(Cl)c(Cl)c3)c2)cc1,x,0.2,x,x,x
Cc1ccc(C(=O)NC(C#N)=C(Cl)Cl)cc1,u,1.3,-24.4%,-9.8%,25.1µM*
CC1CCN(c2nc3ccc(C(=O)NCc4ccccc4Cl)cc3s2)CC1,u,x,x,-4.5%,-2.9%
COc1cc(/C=C2/SC(=O)NC2=O)ccc1Oc1ccc([N+](=O)[O-])cc1[N+](=O)[O-],-7.3%,5.0,4.9%,u,15.8µM*
Cc1ccccc1C(=O)Nc1ccc2nc(SCC(=O)N3CCc4ccccc43)sc2c1,u,x,x,-12.0%,u
CC(=C\c1ccco1)/C=C1/SC(=S)N(CC(=O)O)C1=O,u,3.1,-1.8%,u,3.98µM*
Cc1ccc(C(=O)CSC2=C(C#N)C(c3ccco3)C3=C(CCCC3=O)N2)cc1 (stereo unspecified),10.6%,0.9,-8.9%,-29.5%,15.8µM*
c1ccc2oc(SCc3cn4ccsc4n3)nc2c1,-0.3%,2.9,-6.6%,-7.6%,u
CC#CCN1c2ccccc2[C@]23C[C@@H](C(=O)OC)N(S(=O)(=O)c4ccc5c(c4)OCCN5C)C2=NC(C(=O)OC)=C(C(=O)OC)[C@H]13,0.2%[11.6 µM],0.9,1.4%[11.4 µM],-22.4%[11.6 µM],-7.2%[11.5 µM]
COc1ccc(N2CCN(CC(O)COC(C)(C)C)CC2)cc1 (stereo unspecified),9.9%,0.1,25.1µM*,0.2%,3.9%
COc1ccc2ccccc2c1C1CC(=O)N2CN(C)CSC2=C1C#N (stereo unspecified),22.4µM*,-6.5,u,-26.4%,22.4µM*
Cc1[nH]n(-c2ccc(Br)cc2)c(=O)c1C=Nc1ccc(S(=O)(=O)Nc2nccs2)cc1,-13.0%,-1.2,17.6%,u,15.8µM*
Cc1ccc(NC(=O)c2c(NC(=O)C(F)(F)F)sc3c2CCCCC3)cc1,9.6%,x,x,u,14.1µM*
CSc1ccc(CCNC(=O)c2ccc(-n3c(C)cc4c3CCCC4)cc2)cc1,-14.7%,x,x,-14.2%,u
CCOc1ccc(CNC(=O)C2CCCN(S(=O)(=O)c3ccc4c(c3)CCCC(=O)N4)C2)cc1 (stereo unspecified),2.2%,x,x,-9.2%,-4.0%
COc1cc(OC)c2c(-c3cccc(-c4ccc(O)cc4)c3)cc(=O)oc2c1,u,0.4,x,22.4µM*[quencher],u
SMILES,Tau fibril FP,Coupling enz,KDM4E inh,Tau fluor counter,Tau ThT inhib
Nc1ccc2oc(=O)ccc2c1I,x,2.9,x,x,x
C[C@H](NC(=O)CNC(=O)[C@@H](NC(=O)[C@H](Cc1ccccc1)NC(=O)CNC(=O)CNC[C@@H](N)Cc1ccccc1)[C@@H](C)O)C(=O)N[C@@H](CCCN=C(N)N)C(=O)N[C@@H](CCCCN)C(=O)N[C@@H](CO)C(=O)N[C@@H](C)C(=O)N[C@@H](CCCN=C(N)N)C(=O)N[C@@H](CCCCN)C(N)=O,x,1.8,x,x,x
Cc1ccc(CNC(=O)[C@]2(C(F)(F)F)C[C@H](CCc3ccccc3)CCCO2)o1,x,0.2,x,x,x
CC(=O)N1CC[n+]2c(-c3ccc(Cl)cc3)csc21,u,1.2,-8.1%,-25.4%,28.2µM*
c1ccc(OCCSc2nc3ccccc3[nH]2)cc1,-11.8%,0.0,6.1%,-12.8%,-13.2%
Clc1ccc(N2CCN(c3ncnc4c3nc3n4CCCC3)CC2)cc1,8.5%,x,x,-13.2%,u
COc1ccc(C2c3c(n(C)c4ccccc34)C(=O)N2CC(=O)Nc2ccc(C)cc2Cl)cc1 (stereo unspecified),-5.4%,x,x,-19.9%,-12.0%
COc1cccc(NC(=O)Cn2c(=O)n(-c3ccccc3)c(=O)c3ccc(C(=O)NCc4ccc5c(c4)OCO5)cc32)c1,31.6µM*,x,x,-28.8%,15.4%
O=C(/C=C/c1ccccc1)Nc1ncn[nH]1,u,-1.6,-9.5%,-18.6%,10µM*
COc1ccc(C(C(=O)Nc2ccc(C(C)C)cc2)N(C)C(=O)Cc2cccs2)cc1 (stereo unspecified),-8.9%,x,x,-24.9%,u
Cc1cc(NC(=O)CSc2nc3cc(Cl)ccc3o2)no1,x,-1.2,x,x,x
O=C(Nc1cccc(C(F)(F)F)c1)c1ccc2snnc2c1,-4.1%,x,x,-1.3%,6.7%
N#Cc1nc(-c2ccco2)oc1N1CCC(C(N)=O)CC1,-5.3%,-17.9,3.55µM*,-8.4%,-2.1%
Nc1c(N=Nc2ccccc2F)c(=O)[nH]n1-c1ccccc1,-2.5%,-1.9,-7.9%,u,u
c1ccc2c(c1)OCCOCCOCCOCCO2,x,1.2,x,x,x
CCOC(=O)COc1ccc(/C=C2/C(=O)NN(c3ccc(F)cc3)C2=O)cc1OC,x,2.9,x,x,x
COc1cc(/C=N/N=C2/C(=O)Nc3ccccc32)ccc1O,7.2%,0.1,-3.5%,u,11.2µM*
CCN(CC)S(=O)(=O)c1ccc(/C=C/C(=O)Nc2ccc(N3CCOCC3)cc2)cc1,u,-0.1,3.9%,31.6µM*[quencher],15.8µM*
FC(F)Sc1ccc(NC(=S)NC2CCCC2)cc1,-5.5%,0.8,-3.8%,u,5.2%
Cc1ccccc1CNC(=O)c1ccc(NC(=O)c2nsc3ccccc23)cc1,u,x,x,u,1.6%
CCN1C(=O)c2ccccc2S(=O)(=O)c2ccc(C(=O)NCc3ccccc3)cc21,-3.3%,x,x,-24.7%,1.2%
CC(C)NC(=O)c1cnc2sc(N3CCCCCC3)nn2c1=O,-1.2%,x,x,1.6%,1.6%
COc1ccc(NS(=O)(=O)c2ccc3oc(Nc4ccc5c(c4)OCCO5)nc3c2)cc1,u,-0.5,u,12.6µM*[quencher],u
Cc1cccc(CN2CC34CCC(CC3S2(=O)=O)O4)c1 (stereo unspecified),x,7.0,x,x,x
O=C(O)/C(=C\c1ccc(-c2ccc(F)cc2)o1)c1ccccc1,-3.0%,4.2,u,-8.0%,u

# Compound activity (PubChem BioAssay)
